Measured values taken from article PMC7862700, “An all-to-all approach to the identification of sequence-specific readers for epigenetic DNA modifications on cytosine”.

Experiments:
Assay in all cases: DAPPL (digital affinity profiling via proximity ligation, sequencing); 10 mM Tris-HCl pH 7.5, 50 mM NaCl, 1 mM DTT, 4% glycerol, room temperature, 30 min; GST-TFs on glutathione beads, 16-mer random dsDNA library, 0.1% formaldehyde crosslink after washing; high values mean tight binding
[1] = biological target: T1, FEV (Homo sapiens, UniProt Q99581 1-238); conditions: protein: recombinant; tags: N-terminal GST; dsDNA, one strand shown
T1 sequence: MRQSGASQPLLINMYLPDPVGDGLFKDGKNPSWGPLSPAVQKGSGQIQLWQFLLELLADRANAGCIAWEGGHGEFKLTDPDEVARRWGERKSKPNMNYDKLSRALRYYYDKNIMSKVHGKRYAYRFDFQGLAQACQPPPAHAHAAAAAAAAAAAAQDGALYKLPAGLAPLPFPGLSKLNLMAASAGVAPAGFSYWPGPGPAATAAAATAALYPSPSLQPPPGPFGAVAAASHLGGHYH
In short: (§1)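 Pools were built from human transcription factors expressed in yeast as GST fusions, captured on glutathione beads and DNA-barcoded, along with a tag-only sample. Incubation with 200 nmole of a 16-mer random double-stranded DNA library lasted 30 min at room temperature in Tris/NaCl/DTT/glycerol buffer, and was followed by washing, 0.1% formaldehyde crosslinking, proximity ligation, PCR amplification and Illumina NextSeq500 sequencing. Binding signal is the quotient of each hexamer's read frequency for a factor and its frequency for the tag-only sample.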

[2] = biological target: ETV5 (Homo sapiens, UniProt P41161 1-510); conditions: protein: recombinant; tags: N-terminal GST; dsDNA, one strand shown
ETV5, sequence (P41161 whole entry): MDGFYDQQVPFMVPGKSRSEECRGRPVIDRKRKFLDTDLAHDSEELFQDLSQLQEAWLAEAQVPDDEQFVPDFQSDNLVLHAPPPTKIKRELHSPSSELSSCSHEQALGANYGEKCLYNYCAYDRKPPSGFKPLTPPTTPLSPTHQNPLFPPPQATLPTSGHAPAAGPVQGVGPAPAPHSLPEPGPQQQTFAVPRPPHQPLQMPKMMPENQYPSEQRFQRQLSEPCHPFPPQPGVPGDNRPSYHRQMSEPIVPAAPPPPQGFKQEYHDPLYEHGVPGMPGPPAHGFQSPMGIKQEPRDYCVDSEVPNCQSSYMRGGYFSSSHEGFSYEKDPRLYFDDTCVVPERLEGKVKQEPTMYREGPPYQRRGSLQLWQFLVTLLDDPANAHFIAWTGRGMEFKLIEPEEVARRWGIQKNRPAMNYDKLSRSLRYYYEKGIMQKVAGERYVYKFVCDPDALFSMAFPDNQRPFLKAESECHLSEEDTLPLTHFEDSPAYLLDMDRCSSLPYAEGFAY
In short: as §1

[3] = biological target: HSF1 (Homo sapiens, UniProt Q00613 1-529); conditions: protein: recombinant; tags: N-terminal GST; chain copies: 3; dsDNA, one strand shown
HSF1, sequence (Q00613 whole entry): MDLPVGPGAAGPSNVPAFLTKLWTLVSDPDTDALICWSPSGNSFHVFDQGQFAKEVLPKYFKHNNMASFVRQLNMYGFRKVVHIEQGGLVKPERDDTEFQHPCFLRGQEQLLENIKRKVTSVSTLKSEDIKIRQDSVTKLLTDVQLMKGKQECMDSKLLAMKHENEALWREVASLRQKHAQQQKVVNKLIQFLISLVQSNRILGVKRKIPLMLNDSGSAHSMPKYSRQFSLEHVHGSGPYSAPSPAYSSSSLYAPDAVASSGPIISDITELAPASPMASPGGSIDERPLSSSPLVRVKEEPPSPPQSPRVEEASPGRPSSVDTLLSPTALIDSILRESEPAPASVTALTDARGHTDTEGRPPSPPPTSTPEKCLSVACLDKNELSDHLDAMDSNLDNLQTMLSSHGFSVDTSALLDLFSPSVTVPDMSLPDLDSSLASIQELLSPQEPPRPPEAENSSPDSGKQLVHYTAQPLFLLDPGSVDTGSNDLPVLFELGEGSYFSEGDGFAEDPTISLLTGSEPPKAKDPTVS
In short: as §1

[4] = biological target: T2, SPIC (Homo sapiens, UniProt Q8N5J4 1-248); conditions: protein: recombinant; tags: N-terminal GST; dsDNA, one strand shown
T2 sequence: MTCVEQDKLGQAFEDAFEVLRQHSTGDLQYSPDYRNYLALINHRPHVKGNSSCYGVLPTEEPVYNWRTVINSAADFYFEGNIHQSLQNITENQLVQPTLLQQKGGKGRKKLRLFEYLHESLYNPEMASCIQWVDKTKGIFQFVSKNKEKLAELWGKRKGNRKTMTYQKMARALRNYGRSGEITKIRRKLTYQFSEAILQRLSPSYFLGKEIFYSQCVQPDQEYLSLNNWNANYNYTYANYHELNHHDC
In short: as §1

[5] = biological target: ELF4 (Homo sapiens, UniProt Q99607 1-663); conditions: protein: recombinant; tags: N-terminal GST; dsDNA, one strand shown
ELF4, sequence (Q99607 whole entry): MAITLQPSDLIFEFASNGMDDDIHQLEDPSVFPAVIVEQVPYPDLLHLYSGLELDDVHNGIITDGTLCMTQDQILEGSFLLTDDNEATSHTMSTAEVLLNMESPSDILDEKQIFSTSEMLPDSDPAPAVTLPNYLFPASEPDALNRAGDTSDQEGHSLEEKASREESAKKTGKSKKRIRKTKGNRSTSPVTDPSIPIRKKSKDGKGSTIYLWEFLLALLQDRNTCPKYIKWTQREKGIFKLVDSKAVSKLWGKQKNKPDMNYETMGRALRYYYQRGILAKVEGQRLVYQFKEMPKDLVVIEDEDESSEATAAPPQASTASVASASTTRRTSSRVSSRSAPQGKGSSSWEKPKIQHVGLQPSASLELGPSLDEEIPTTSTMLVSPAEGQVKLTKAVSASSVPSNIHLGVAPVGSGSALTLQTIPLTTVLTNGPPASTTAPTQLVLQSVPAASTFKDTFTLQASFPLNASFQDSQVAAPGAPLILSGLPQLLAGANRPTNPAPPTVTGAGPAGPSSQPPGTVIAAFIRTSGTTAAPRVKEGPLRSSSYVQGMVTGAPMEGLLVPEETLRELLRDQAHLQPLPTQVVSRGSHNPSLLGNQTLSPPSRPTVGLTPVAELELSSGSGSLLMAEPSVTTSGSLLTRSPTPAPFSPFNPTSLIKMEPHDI
In short: as §1

[6] = biological target: T3, ELK4 (Homo sapiens, UniProt P28324-2 1-405); conditions: protein: recombinant; tags: N-terminal GST; dsDNA, one strand shown
T3 sequence: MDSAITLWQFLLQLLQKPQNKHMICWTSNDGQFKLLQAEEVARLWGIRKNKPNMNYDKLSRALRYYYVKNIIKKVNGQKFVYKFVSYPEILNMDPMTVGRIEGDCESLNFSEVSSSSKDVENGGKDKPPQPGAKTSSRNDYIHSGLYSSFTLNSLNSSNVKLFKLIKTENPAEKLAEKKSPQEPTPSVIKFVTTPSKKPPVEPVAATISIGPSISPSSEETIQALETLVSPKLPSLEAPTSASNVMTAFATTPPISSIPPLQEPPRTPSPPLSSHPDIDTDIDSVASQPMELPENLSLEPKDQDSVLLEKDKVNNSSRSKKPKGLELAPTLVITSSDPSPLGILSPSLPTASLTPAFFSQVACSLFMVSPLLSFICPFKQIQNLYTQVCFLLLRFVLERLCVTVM
In short: as §1

[7] = biological target: T4, ETV2 (Homo sapiens, UniProt O00321 1-342); conditions: protein: recombinant; tags: N-terminal GST; dsDNA, one strand shown
T4 sequence: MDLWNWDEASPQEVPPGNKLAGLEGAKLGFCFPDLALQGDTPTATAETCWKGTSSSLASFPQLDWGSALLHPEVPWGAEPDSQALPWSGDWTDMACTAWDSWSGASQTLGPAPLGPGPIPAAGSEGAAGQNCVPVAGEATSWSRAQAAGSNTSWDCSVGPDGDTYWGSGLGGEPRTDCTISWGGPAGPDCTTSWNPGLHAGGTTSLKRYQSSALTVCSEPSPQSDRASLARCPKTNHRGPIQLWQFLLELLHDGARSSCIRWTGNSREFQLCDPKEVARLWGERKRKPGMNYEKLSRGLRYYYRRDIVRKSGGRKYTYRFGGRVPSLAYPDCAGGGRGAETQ
In short: as §1

[8] = biological target: T5, ELF3 (Homo sapiens, UniProt P78545 1-371); conditions: protein: recombinant; tags: N-terminal GST; dsDNA, one strand shown
T5 sequence: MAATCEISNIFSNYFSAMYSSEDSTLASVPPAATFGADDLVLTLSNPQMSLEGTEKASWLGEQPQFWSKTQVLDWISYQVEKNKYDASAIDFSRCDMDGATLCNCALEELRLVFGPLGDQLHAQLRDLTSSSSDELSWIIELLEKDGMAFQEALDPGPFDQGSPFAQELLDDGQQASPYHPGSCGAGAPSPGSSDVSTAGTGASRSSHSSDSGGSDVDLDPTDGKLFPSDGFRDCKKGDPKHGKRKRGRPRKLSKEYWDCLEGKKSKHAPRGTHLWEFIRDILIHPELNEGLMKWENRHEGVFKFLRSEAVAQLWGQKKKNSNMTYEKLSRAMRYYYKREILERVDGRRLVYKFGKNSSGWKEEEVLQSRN
In short: as §1

[9] = biological target: CRX (Homo sapiens, UniProt O43186 1-299); conditions: protein: recombinant; tags: N-terminal GST; dsDNA, one strand shown
CRX, sequence (O43186 whole entry): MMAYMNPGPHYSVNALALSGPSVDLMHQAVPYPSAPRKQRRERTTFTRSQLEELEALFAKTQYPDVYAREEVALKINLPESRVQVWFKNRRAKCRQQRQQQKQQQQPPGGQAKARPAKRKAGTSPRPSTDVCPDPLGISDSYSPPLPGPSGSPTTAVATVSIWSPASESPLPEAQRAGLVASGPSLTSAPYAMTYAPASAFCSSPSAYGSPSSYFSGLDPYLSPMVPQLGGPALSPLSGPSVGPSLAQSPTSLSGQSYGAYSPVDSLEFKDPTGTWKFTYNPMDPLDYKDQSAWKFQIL
In short: as §1

[10] = biological target: ETV1 (Homo sapiens, UniProt P50549 1-477); conditions: protein: recombinant; tags: N-terminal GST; dsDNA, one strand shown
ETV1, sequence (P50549 whole entry): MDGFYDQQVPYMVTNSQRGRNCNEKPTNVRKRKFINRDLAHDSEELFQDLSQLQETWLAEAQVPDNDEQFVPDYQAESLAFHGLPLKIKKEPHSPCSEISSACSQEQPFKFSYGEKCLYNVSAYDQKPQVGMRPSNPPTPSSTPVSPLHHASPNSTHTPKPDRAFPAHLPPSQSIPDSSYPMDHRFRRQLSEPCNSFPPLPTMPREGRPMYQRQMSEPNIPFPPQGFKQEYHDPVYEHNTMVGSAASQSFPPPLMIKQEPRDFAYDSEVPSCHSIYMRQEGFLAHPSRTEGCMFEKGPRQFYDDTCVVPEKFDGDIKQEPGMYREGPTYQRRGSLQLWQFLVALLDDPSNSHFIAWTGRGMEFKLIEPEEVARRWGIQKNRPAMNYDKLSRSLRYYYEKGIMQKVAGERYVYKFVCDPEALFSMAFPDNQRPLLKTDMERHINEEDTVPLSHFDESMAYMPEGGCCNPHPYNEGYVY
In short: as §1

Sequence: CTCCAC
- binding signal [1]: 1.42 fold enrichment (6-mer frequency, TF over GST control)
- binding signal [2]: 1.42 fold enrichment (6-mer frequency, TF over GST control)
- binding signal [3]: 1.26 fold enrichment (6-mer frequency, TF over GST control)
- binding signal [4]: 1.17 fold enrichment (6-mer frequency, TF over GST control)
- binding signal [5]: 1.4 fold enrichment (6-mer frequency, TF over GST control)
- binding signal [6]: 1.46 fold enrichment (6-mer frequency, TF over GST control)
- binding signal [7]: 1.3 fold enrichment (6-mer frequency, TF over GST control)
- binding signal [8]: 1.27 fold enrichment (6-mer frequency, TF over GST control)
- binding signal [9]: 1.17 fold enrichment (6-mer frequency, TF over GST control)
- binding signal [10]: 1.25 fold enrichment (6-mer frequency, TF over GST control)
